Results as given in paper PMC7862700, “An all-to-all approach to the identification of sequence-specific readers for epigenetic DNA modifications on cytosine”.

Tests used:
Experiment in all cases: DAPPL (digital affinity profiling via proximity ligation, sequencing); 10 mM Tris-HCl pH 7.5, 50 mM NaCl, 1 mM DTT, 4% glycerol, room temperature, 30 min; GST-TFs on glutathione beads, 16-mer random dsDNA library, 0.1% formaldehyde crosslink after washing; high values mean tight binding
FLI1 = target: T1, FLI1 (Homo sapiens, UniProt Q01543 1-452); details: protein: recombinant; tags: N-terminal GST; dsDNA, one strand shown
T1 sequence: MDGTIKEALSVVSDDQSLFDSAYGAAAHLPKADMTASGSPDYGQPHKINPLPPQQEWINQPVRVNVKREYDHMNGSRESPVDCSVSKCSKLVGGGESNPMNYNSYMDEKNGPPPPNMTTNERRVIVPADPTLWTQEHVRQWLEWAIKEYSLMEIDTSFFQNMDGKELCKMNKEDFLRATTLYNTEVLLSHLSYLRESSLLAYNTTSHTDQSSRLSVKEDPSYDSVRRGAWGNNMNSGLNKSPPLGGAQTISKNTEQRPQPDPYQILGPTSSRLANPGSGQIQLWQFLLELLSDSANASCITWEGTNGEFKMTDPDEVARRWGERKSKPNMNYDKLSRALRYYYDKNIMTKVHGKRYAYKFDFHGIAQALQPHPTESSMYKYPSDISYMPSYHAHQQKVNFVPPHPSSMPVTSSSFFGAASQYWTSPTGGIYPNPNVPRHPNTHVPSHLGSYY
Method in brief: (§1)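 GST fusions of human transcription factors were expressed in yeast and captured with glutathione beads. Once given DNA barcodes and pooled alongside a tag-only sample, they were incubated for 30 min at room temperature with 200 nmole of a random double-stranded 16-mer DNA library in Tris/NaCl/DTT/glycerol buffer, then washed, crosslinked (0.1% formaldehyde), proximity-ligated, PCR-amplified and sequenced on an Illumina NextSeq500. The binding signal of each hexamer is its read frequency for a factor divided by its frequency for the tag-only sample.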

ELK1 = target: T2, ELK1 (Homo sapiens, UniProt P19419 1-428); details: protein: recombinant; tags: N-terminal GST; dsDNA, one strand shown
T2 sequence: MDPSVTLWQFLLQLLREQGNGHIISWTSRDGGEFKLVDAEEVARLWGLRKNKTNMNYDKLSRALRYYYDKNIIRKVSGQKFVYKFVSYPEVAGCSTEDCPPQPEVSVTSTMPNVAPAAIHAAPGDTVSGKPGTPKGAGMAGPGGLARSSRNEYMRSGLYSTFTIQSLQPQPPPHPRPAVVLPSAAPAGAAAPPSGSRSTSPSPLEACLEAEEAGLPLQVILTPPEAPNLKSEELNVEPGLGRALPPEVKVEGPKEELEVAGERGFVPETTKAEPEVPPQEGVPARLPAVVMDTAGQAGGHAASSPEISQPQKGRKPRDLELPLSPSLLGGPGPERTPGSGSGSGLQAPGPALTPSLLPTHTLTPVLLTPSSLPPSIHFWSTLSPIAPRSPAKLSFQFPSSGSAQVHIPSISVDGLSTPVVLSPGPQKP
Method in brief: as §1

GABPA = target: T3, GABPA (Homo sapiens, UniProt Q06546 1-454); details: protein: recombinant; tags: N-terminal GST; dsDNA, one strand shown
T3 sequence: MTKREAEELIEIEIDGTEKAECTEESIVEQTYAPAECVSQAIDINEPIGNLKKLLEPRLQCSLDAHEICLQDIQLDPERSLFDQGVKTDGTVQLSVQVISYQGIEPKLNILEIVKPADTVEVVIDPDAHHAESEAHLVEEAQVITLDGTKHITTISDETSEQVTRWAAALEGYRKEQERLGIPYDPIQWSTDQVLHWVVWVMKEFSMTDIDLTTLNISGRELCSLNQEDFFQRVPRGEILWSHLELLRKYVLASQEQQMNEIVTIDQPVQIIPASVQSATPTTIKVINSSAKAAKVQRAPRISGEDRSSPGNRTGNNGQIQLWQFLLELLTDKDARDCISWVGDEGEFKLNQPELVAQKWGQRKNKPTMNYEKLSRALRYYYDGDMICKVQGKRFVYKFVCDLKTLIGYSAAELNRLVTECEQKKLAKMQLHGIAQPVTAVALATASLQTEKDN
Method in brief: as §1

ERG = target: T4, ERG (Homo sapiens, UniProt P11308 1-479); details: protein: recombinant; tags: N-terminal GST; dsDNA, one strand shown
T4 sequence: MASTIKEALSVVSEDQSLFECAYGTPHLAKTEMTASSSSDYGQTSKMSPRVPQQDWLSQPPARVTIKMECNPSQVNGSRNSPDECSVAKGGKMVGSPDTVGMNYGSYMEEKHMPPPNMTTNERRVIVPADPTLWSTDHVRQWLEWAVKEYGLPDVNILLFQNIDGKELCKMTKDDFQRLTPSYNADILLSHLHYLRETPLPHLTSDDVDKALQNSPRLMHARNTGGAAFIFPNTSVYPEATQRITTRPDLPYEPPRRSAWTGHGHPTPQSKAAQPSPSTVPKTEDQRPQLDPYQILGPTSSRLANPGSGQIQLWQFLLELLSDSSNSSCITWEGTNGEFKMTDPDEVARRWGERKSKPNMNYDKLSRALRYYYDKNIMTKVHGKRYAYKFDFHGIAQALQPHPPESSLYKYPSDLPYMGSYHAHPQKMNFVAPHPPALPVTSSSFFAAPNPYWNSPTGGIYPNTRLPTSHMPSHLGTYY
Method in brief: as §1

ELF1 = ELF1 (Homo sapiens, UniProt P32519 1-619); details: protein: recombinant; tags: N-terminal GST; dsDNA, one strand shown
Method in brief: as §1

EHF = target: T5, EHF (Homo sapiens, UniProt Q9NZC4 1-300); details: protein: recombinant; tags: N-terminal GST; dsDNA, one strand shown
T5 sequence: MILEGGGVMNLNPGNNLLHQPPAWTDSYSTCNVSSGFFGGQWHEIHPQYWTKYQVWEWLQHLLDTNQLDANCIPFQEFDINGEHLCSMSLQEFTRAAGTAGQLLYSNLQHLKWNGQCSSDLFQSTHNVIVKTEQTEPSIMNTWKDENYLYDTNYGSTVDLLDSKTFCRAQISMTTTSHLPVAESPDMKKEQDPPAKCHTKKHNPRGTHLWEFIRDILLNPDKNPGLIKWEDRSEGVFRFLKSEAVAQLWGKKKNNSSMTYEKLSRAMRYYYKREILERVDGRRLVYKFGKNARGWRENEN
Method in brief: as §1

SPI1 = SPI1 (Homo sapiens, UniProt P17947 1-270); details: protein: recombinant; tags: N-terminal GST; dsDNA, one strand shown
Method in brief: as §1

SPIB = SPIB (Homo sapiens, UniProt Q01892 1-262); details: protein: recombinant; tags: N-terminal GST; dsDNA, one strand shown
Method in brief: as §1

ELK3 = target: T6, ELK3 (Homo sapiens, UniProt P41970 1-407); details: protein: recombinant; tags: N-terminal GST; dsDNA, one strand shown
T6 sequence: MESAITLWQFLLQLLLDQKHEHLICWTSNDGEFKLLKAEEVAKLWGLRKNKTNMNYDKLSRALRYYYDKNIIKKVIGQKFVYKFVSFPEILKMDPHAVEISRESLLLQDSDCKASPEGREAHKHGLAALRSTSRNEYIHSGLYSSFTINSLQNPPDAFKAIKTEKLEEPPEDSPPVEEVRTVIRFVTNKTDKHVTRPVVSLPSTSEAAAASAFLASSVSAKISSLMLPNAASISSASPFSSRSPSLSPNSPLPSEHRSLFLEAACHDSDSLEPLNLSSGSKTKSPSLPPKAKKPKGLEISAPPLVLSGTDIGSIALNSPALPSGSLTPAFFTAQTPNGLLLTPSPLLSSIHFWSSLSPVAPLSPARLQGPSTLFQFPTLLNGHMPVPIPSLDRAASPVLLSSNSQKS
Method in brief: as §1

FEV = target: T7, FEV (Homo sapiens, UniProt Q99581 1-238); details: protein: recombinant; tags: N-terminal GST; dsDNA, one strand shown
T7 sequence: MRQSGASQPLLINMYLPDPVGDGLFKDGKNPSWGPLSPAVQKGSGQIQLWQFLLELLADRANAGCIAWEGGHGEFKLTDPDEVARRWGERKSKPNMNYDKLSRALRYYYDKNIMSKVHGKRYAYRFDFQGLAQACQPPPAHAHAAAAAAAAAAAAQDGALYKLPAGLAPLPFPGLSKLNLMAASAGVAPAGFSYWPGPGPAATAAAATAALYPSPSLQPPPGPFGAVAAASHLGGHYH
Method in brief: as §1

ETV5 = ETV5 (Homo sapiens, UniProt P41161 1-510); details: protein: recombinant; tags: N-terminal GST; dsDNA, one strand shown
Method in brief: as §1

HSF1 = HSF1 (Homo sapiens, UniProt Q00613 1-529); details: protein: recombinant; tags: N-terminal GST; chain copies: 3; dsDNA, one strand shown
Method in brief: as §1

SPIC = target: T8, SPIC (Homo sapiens, UniProt Q8N5J4 1-248); details: protein: recombinant; tags: N-terminal GST; dsDNA, one strand shown
T8 sequence: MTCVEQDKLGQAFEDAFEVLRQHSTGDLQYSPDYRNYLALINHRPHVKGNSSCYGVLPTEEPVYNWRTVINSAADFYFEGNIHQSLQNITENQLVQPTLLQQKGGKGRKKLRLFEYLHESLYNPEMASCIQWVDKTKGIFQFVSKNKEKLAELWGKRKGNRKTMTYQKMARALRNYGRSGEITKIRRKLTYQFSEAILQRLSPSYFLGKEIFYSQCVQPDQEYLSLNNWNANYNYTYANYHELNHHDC
Method in brief: as §1

ELF4 = ELF4 (Homo sapiens, UniProt Q99607 1-663); details: protein: recombinant; tags: N-terminal GST; dsDNA, one strand shown
Method in brief: as §1

ELK4 = target: T9, ELK4 (Homo sapiens, UniProt P28324-2 1-405); details: protein: recombinant; tags: N-terminal GST; dsDNA, one strand shown
T9 sequence: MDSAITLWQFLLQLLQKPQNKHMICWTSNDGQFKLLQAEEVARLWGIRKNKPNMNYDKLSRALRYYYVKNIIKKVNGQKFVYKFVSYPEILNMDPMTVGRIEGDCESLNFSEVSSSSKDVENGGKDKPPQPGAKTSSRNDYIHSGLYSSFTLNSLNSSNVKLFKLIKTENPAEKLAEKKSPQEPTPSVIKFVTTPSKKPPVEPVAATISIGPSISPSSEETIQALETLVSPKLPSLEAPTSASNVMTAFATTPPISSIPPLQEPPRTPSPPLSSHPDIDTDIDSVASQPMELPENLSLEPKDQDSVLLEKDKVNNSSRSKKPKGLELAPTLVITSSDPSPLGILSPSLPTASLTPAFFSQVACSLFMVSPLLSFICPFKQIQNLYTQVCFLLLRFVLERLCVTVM
Method in brief: as §1

ETV2 = target: T10, ETV2 (Homo sapiens, UniProt O00321 1-342); details: protein: recombinant; tags: N-terminal GST; dsDNA, one strand shown
T10 sequence: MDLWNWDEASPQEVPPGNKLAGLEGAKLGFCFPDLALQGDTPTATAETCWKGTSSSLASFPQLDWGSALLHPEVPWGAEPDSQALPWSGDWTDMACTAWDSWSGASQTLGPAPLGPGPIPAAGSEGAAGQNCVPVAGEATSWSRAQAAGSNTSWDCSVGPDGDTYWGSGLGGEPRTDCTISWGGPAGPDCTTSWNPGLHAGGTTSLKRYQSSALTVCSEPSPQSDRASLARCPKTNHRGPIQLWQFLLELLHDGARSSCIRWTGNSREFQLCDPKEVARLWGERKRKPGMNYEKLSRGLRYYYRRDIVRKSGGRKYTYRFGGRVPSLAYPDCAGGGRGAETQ
Method in brief: as §1

ELF3 = target: T11, ELF3 (Homo sapiens, UniProt P78545 1-371); details: protein: recombinant; tags: N-terminal GST; dsDNA, one strand shown
T11 sequence: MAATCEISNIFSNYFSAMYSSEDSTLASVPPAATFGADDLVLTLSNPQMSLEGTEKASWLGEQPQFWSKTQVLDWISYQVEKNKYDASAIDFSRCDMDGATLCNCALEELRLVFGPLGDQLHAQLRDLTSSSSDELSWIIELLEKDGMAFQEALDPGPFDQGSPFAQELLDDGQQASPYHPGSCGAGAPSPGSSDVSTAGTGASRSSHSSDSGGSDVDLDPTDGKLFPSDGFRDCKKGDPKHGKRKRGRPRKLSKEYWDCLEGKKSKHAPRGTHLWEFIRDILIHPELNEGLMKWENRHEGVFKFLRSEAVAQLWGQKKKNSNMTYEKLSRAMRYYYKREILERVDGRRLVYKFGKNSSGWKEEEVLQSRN
Method in brief: as §1

CRX = CRX (Homo sapiens, UniProt O43186 1-299); details: protein: recombinant; tags: N-terminal GST; dsDNA, one strand shown
Method in brief: as §1

ETV1 = ETV1 (Homo sapiens, UniProt P50549 1-477); details: protein: recombinant; tags: N-terminal GST; dsDNA, one strand shown
Method in brief: as §1

Chain of ELF4 (Q99607 whole entry): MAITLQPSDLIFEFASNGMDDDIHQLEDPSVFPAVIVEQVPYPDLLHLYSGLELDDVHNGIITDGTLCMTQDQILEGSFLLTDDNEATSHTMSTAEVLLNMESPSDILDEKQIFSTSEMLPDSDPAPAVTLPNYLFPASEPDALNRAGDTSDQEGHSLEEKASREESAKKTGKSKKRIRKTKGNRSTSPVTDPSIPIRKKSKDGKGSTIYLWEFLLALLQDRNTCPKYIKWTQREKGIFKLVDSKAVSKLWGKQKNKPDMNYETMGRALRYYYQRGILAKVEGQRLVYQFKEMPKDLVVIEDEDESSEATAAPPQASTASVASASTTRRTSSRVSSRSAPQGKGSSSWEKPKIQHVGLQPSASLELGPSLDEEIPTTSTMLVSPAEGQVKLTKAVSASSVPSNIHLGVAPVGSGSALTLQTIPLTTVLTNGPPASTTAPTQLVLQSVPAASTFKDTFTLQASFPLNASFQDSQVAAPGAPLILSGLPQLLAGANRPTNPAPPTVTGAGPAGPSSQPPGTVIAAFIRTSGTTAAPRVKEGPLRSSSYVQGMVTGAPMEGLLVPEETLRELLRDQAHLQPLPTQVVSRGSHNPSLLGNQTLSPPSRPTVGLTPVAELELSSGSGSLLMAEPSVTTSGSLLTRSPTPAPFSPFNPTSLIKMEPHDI
Chain of ELF1 (P32519 whole entry): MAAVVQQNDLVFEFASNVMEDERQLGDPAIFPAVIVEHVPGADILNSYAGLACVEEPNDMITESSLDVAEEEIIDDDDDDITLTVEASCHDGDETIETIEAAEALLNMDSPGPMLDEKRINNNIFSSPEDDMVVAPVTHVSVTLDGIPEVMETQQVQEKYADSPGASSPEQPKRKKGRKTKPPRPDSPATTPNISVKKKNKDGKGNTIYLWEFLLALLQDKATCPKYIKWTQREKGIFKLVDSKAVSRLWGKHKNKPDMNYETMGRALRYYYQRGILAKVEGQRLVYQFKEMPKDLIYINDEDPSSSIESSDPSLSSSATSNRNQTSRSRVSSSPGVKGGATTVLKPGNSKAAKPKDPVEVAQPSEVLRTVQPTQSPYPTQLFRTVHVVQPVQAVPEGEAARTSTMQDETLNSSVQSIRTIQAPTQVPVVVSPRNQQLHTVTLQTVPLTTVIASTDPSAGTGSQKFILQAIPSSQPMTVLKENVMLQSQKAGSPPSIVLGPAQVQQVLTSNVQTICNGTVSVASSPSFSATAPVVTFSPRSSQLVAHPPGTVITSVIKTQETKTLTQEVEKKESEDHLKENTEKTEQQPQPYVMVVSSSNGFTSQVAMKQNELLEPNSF
Chain of ETV5 (P41161 whole entry): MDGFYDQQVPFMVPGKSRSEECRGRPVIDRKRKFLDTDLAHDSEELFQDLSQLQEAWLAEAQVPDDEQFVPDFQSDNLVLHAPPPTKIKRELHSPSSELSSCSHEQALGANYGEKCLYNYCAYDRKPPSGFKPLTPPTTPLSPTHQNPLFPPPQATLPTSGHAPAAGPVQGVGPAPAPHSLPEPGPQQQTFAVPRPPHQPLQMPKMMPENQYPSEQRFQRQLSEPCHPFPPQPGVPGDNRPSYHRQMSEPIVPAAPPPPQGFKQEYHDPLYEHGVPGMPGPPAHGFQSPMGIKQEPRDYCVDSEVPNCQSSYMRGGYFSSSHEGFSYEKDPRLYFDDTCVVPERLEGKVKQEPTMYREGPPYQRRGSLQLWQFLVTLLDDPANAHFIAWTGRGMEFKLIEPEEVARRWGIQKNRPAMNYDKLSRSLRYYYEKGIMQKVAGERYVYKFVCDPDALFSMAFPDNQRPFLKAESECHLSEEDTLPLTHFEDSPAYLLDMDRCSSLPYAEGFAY
Chain of HSF1 (Q00613 whole entry): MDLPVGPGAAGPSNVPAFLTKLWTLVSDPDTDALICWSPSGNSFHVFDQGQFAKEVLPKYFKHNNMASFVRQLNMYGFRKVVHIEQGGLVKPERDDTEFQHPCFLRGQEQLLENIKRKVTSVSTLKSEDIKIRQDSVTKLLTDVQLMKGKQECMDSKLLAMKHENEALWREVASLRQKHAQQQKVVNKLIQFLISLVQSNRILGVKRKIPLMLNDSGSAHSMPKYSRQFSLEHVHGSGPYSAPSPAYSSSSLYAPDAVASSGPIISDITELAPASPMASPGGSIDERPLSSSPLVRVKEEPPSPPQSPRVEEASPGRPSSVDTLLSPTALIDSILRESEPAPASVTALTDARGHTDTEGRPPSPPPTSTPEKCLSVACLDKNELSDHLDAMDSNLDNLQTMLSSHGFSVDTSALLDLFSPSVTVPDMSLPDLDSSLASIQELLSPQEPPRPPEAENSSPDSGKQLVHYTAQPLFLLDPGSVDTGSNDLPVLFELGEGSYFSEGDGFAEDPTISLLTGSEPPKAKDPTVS
Chain of ETV1 (P50549 whole entry): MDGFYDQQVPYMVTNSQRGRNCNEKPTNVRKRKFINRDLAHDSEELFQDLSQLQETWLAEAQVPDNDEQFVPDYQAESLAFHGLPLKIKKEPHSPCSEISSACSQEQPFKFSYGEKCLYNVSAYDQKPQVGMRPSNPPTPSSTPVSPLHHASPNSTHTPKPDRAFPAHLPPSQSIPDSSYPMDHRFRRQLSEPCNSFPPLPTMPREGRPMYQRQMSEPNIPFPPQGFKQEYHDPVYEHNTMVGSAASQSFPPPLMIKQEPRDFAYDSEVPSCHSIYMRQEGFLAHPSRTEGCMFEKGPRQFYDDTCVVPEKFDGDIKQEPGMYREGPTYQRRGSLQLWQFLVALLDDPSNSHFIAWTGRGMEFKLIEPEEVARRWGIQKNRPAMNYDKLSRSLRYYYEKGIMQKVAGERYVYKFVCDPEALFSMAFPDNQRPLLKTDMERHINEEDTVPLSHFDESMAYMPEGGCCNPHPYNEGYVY
Chain of SPIB (Q01892 whole entry): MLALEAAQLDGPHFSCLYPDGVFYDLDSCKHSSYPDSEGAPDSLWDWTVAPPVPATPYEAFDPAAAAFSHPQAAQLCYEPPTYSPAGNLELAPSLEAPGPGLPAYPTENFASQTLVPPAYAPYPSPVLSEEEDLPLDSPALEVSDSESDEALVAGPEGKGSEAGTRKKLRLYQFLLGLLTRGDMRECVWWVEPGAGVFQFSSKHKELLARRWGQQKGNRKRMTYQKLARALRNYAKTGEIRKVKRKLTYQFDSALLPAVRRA
Chain of CRX (O43186 whole entry): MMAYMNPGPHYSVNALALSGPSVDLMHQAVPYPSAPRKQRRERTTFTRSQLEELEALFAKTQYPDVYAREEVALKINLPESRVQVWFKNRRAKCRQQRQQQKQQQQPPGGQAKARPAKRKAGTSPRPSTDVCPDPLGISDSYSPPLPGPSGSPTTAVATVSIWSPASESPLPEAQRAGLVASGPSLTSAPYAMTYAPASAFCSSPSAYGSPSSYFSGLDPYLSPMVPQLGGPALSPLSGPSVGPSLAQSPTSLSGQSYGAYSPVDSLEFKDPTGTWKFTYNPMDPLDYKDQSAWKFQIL

## AGCTCA
FLI1
  binding signal: 1.07 fold enrichment (6-mer frequency, TF over GST control)
ELK1
  binding signal: 1.1 fold enrichment (6-mer frequency, TF over GST control)
GABPA
  binding signal: 1.15 fold enrichment (6-mer frequency, TF over GST control)
ERG
  binding signal: 1.08 fold enrichment (6-mer frequency, TF over GST control)
ELF1
  binding signal: 1.2 fold enrichment (6-mer frequency, TF over GST control)
EHF
  binding signal: 1.21 fold enrichment (6-mer frequency, TF over GST control)
SPI1
  binding signal: 1.06 fold enrichment (6-mer frequency, TF over GST control)
SPIB
  binding signal: 1.17 fold enrichment (6-mer frequency, TF over GST control)
ELK3
  binding signal: 1.12 fold enrichment (6-mer frequency, TF over GST control)
FEV
  binding signal: 1.08 fold enrichment (6-mer frequency, TF over GST control)
ETV5
  binding signal: 1.1 fold enrichment (6-mer frequency, TF over GST control)
HSF1
  binding signal: 1.22 fold enrichment (6-mer frequency, TF over GST control)
SPIC
  binding signal: 1.08 fold enrichment (6-mer frequency, TF over GST control)
ELF4
  binding signal: 1.16 fold enrichment (6-mer frequency, TF over GST control)
ELK4
  binding signal: 1.27 fold enrichment (6-mer frequency, TF over GST control)
ETV2
  binding signal: 1.25 fold enrichment (6-mer frequency, TF over GST control)
ELF3
  binding signal: 1.11 fold enrichment (6-mer frequency, TF over GST control)
CRX
  binding signal: 1.45 fold enrichment (6-mer frequency, TF over GST control)
ETV1
  binding signal: 1.24 fold enrichment (6-mer frequency, TF over GST control)
